# From PubChem BioAssay
# An excerpt weighted towards active compounds, which were near 10% of everything screened.
# Mm-Cpn inhibitor: inhibitors of Methanococcus maripaludis chaperonin TRiC (MmCpn); purified Mm-Cpn ATPase, ADP Transcreener TR-FRET; Potency, µM (top dose mostly 76.9 µM), for inactives: at the top dose activity, negative = inhibition, usual class: inhibitors; 0.031% of 330,000 active; AID 504842; also: potency is read from the fitted curve at half-maximal effect; % is scaled to controls: 0 for no effect and ±100 for the full control effect; nearly all actives have a fitted effect of over 80% in size
#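 ATP (10 uM final) was added to archaeal chaperonin (25 nM final) after 10 min exposure to test compound at 37°C; after 30 min further incubation, ADP was detected by competitive TR-FRET.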
# PLK1 PBD block: blocks phosphopeptide binding to human PLK1 polo-box domain. P53350. Plk1 PBD binding of FITC phosphopeptide, fluorescence polarization. Potency, µM, inactives show max response, negative = inhibition, usual class: inhibitors. 2.8% of 360,000 active. AID 720504; also: potency is read from the fitted curve at half-maximal effect; series mostly up to about 57 µM; % is scaled to controls: 0 for no effect and ±100 for the full control effect; nearly all actives have a fitted effect of over 65% in size
# Target sequence (P53350 whole entry, looked up, the tested form may be a part): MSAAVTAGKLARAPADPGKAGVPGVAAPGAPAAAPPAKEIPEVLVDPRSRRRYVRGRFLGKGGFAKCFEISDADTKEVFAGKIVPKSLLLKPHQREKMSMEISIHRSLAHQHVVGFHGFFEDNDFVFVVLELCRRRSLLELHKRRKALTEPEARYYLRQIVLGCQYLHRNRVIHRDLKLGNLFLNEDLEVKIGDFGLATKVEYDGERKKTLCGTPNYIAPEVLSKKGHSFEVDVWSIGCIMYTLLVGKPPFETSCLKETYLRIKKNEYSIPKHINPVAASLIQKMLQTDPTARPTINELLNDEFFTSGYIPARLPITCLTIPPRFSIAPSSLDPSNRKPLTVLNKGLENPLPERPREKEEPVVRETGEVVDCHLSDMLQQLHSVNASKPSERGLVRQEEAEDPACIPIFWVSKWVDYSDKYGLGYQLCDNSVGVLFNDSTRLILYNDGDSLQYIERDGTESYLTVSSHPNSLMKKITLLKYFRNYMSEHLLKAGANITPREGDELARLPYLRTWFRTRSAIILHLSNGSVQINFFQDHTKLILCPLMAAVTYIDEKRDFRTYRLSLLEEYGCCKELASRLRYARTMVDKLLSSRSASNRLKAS
# CCT chaperon mod: changes cytosolic chaperonin activity | purified chaperonin ATPase assay, HTRF ADP detection, 30 min | activity change, % (concentration not given with the values), hits read low | 0.3% of 360,000 active; in the data active = activity change below about -30%; also: % is scaled to controls: 0 for no effect and ±100 for the full control effect
#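 First, chaperonin was dispensed at 40 nM or 20 nM final depending on batch activity. Next, compounds were pinned at 76 uM and ATP added at 10 uM. After 30 min at 37 °C, ADP detection reagents ran 30 min at ambient temperature.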
# VDR inh: blocks the human vitamin D receptor. Potency, µM, without a hit: max response, negative = inhibition, hits mostly inhibitors. 0.93% of 400,000 active. P11473. VDR-SRC2-3 peptide fluorescence polarization, 2 h; also: potency is read from the fitted curve at half-maximal effect; % is scaled to controls: 0 for no effect and ±100 for the full control effect
#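 After 23 nl compound addition and a short centrifugation, plates sat for 2 hours at ambient temperature; polarization of fluorescence then indicated loss of VDR binding to peptide SRC2-3.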
# Sfp inh: inhibitors of Bacillus subtilis Sfp phosphopantetheinyl transferase. Potency, µM, for the others: largest response in the series, negative = inhibition, usual class: inhibitors. 3.5% of 310,000 active. Biochemical Sfp PPTase activity, qHTS;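 also: the enzyme is Sfp with the accession as filed and its product quenches rhodamine fluorescence; potency is read from the fitted curve at half-maximal effect; 0% = enzyme reaction without inhibitor and -100% = no enzyme wells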
#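 With Hepes-Na pH 7.6 buffer containing 10 mM MgCl2, Sfp (15 nM) modified BHQ-2-YbbR (12.5 uM) using rhodamine-CoA (5 uM). Two reads 30 minutes apart at 525/598 nm yielded each well's rate.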
# G9a inh: G9a (human) methyltransferase inhibition | G9a H3K9 monomethylation, AlphaScreen, 2 h | Potency, µM (top dose mostly 102 µM), for the others: at the highest dose activity, negative = inhibition, actives largely listed as inhibitors | 8.8% of 350,000 active; also: potency is read from the fitted curve at half-maximal effect; % is scaled to controls: 0 for no effect and ±100 for the full control effect; nearly all actives have a fitted effect of over 75% in size
#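 Readings reflect AlphaScreen signal from monomethyl-H3K9 antibody detection. HMT at 20 nM; substrate b-H3K9 500 nM; cofactor SAM 20 uM; 2 h RT reaction; compounds tested as titrations in qHTS with 15 min preincubation.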
# VDR inh confirm: inhibits human vitamin D receptor, primary hit validation. shares compounds with VDR inh. Potency, µM, hits mostly inhibitors. VDR-coactivator inhibition assay, qHTS confirmation. 89% of 840 active; also: potency is read from the fitted curve at half-maximal effect
# VDR FP: VDR (human) coactivator binding inhibition, fluorescein polarization | shares compounds with VDR inh | VDR-coactivator binding, fluorescein fluorescence polarization | Potency, µM (top dose mostly 57.1 µM), inactives show at the highest dose activity change, negative = inhibition, hits mostly inhibitors | 48% of 840 active | AID 602200; also: potency is read from the fitted curve at half-maximal effect
# VDR bla reporter: inhibits human VDR in beta-lactamase reporter cells | shares compounds with VDR inh | VDR beta-lactamase reporter cells, FRET ratio; cells co-treated with VDR agonist LG190178 | Potency, µM (series often up to 46.1 µM), for inactives: at the highest dose activity change, negative = inhibition, hits mostly inhibitors | 23% of 840 active | AID 602202; also: potency is read from the fitted curve at half-maximal effect; % is scaled to controls: 0 for no effect and ±100 for the full control effect
# VDR viability: cytotoxic in counter-screen for VDR inhibitors; shares compounds with VDR inh; cytotoxicity counter-screen, cell viability, qHTS; Potency, µM (top dose mostly 48.3 µM), without a hit: at the highest dose activity change, negative = cytotoxicity, usual class: cytotoxic; 18% of 840 active; AID 602204;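 also: potency is read from the fitted curve at half-maximal effect; plate controls were DMSO for no effect and high-concentration cycloheximide for full effect; nearly all actives have a fitted effect of over 75% in size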
# TbPYK inh: confirmation of Trypanosoma brucei pyruvate kinase inhibitors. AID 720569. shares compounds with PLK1 PBD block. Potency, µM (highest dose often 76.9 µM), for inactives: at the highest dose activity change, negative = inhibition, hits mostly inhibitors. recombinant TbPYK, Kinase-Glo ATP luminescence. 67% of 890 active; also: potency is read from the fitted curve at half-maximal effect; % is scaled to controls: 0 for no effect and ±100 for the full control effect; nearly all actives have a fitted effect of over 70% in size
# TbPYK orthogonal: inhibits T. brucei pyruvate kinase in orthogonal ADP-Glo assay; AID 720584; shares compounds with PLK1 PBD block; recombinant TbPYK, ADP-Glo luminescence, 60 min; Potency, µM (highest dose often 76.9 µM), without a hit: at the highest dose activity change, negative = inhibition, actives largely listed as inhibitors; 62% of 890 active; also: potency is read from the fitted curve at half-maximal effect; % is scaled to controls: 0 for no effect and ±100 for the full control effect; nearly all actives have a fitted effect of over 75% in size
# * hit, by the source's call; ? = inconclusive; / = no result given; [ ] = another dose, or the depositor's remark. Unless noted, calls follow the shape of the dose curve; as a rule, active = well fitted curve in the direction sought with a large enough effect; inconclusive = small, poorly fitted or top-dose-only effect, or another doubt; inactive = no such curve, though single readings can be large; an effect the other way counts as inactive or inconclusive.
SMILES,Mm-Cpn inhibitor,PLK1 PBD block,CCT chaperon mod,VDR inh,Sfp inh,G9a inh,VDR inh confirm,VDR FP,VDR bla reporter,VDR viability,others
CC(C1CC1)N(Cc1ccccc1)C(=S)Nc1ccccc1 (stereo not given),?,-14%,-3,-14%,20%,14%,/,/,/,/,
O=C(c1ccc(Cl)cc1)C(CN1CCCCC1)c1ccccc1 (stereo not given),1%,?,-1,20µM*,-29%,-18%,?,22µM*,13µM*,18µM*,
CC1(C)CC(=O)C2=C(C1)OC1=C(C(=O)CC(C)(C)C1)C2c1ccc(O)cc1O,-6%,3.5µM*,-2,8.9µM*,7.9µM*,2.8µM*,6.7*,?,16µM*,?,TbPYK inh=28µM*;TbPYK orthogonal=?
CCOC(=O)c1c(-c2ccccc2)csc1NC(=O)c1cc(-c2cccc(OC)c2)on1,/,/,/,79µM*,/,4µM*,22*,16µM*,-16%,-3%,
c1cc2c(cc1CN1CCOCC1)OCO2,2%,-7%,0,-12%,9%,-48%,/,/,/,/,TbPYK inh=12%;TbPYK orthogonal=-3%
Cc1ccc(NN2C(=O)C=C(c3ccc(Cl)cc3)C2=O)cc1,-29%,4.7µM*,-3,50µM*,?,12%[59 µM],?,?,?,?,
O=C(NCc1ccccc1)c1nc(S(=O)(=O)Cc2ccc(F)cc2)ncc1Cl,/,/,/,32µM*,/,?,3.2*,7.9µM*,21µM*,19µM*,
COc1cc(/C=C2\C(=O)ON=C2c2ccccc2)cc(Br)c1O,-3%,?,0,25µM*,?,35µM*,3.8*,175%,?,-21%,
CCN(CC)c1ccc(N=Nc2nn(C)c(C)c2[N+](=O)[O-])cc1,-2%,0%,1,-6%,-14%,?,/,/,/,/,
CCOc1ccc(CNC(=O)CCCn2nc(C)c3sc4ccccc4c3c2=O)cc1,/,/,/,3%,/,-37%[59 µM],/,/,/,/,
CCC(=O)N(CC)C1=C(O)c2ccccc2C(=O)C1=O,0%,24µM*,2,79µM*,11µM*,1µM*,?,?,?,?,TbPYK inh=-98%;TbPYK orthogonal=25µM*
O=C(NC1(O)C(=O)c2ccccc2C1=O)c1ccc(C(F)(F)F)cc1,-3%,-16%,0,1.8µM*,-7%,/,4.7*,?,22%,11%,
O=C1N=c2ccccc2=C1c1c(O)n(-c2cccc(F)c2)[nH]c1=O,0%,5.3µM*,-1,71µM*,11µM*,4µM*,6*,?,-2%,-2%,TbPYK inh=3.5µM*;TbPYK orthogonal=7.9µM*
Cc1ccc(NC(=O)CSc2ncn[nH]2)cc1C,/,/,/,5%,/,0%[59 µM],/,/,/,/,
COc1ccc(C(=O)/C=C/Sc2nc3ccccc3o2)cc1,1%,0.75µM*,1,18µM*,1%,?,6*,3.2µM*,21µM*,21µM*,
CCSc1nc2cc(S(=O)(=O)N3CCOCC3)ccc2o1,0%,3µM*,2,25µM*,/,/,9.5*,?,-1%,24%,
COc1ccccc1-n1ncc2c(=O)[nH]c(SCC(=O)Nc3cccc(F)c3)nc21,/,/,/,-1%,/,2%[59 µM],/,/,/,/,
COc1ccccc1NC(=O)c1ccccc1NS(C)(=O)=O,-1%,-7%,-1,10%,21%,-1%[12.7 µM],/,/,/,/,
O=C(CSc1nc2cc(S(=O)(=O)N3CCOCC3)ccc2o1)Nc1c(F)cccc1F,1%,2.7µM*,1,18µM*,13µM*,4µM*,11*,7.1µM*,2%,5%,
CCCN(CCC)C(=O)Cn1c(=O)n(-c2ccc(OC)cc2OC)c(=O)c2c3c(sc21)CCC3,/,/,/,-15%,/,-4%[59 µM],/,/,/,/,
CCC(=O)NC1=C(Cl)C(=O)C(NC(=O)CC)=C(Cl)C1=O,-6%,1.7µM*,-1,14µM*,0.56µM*,0.25µM*,6.7*,5µM*,15µM*,13µM*,TbPYK inh=0.25µM*;TbPYK orthogonal=0.4µM*
COc1ccc(Cc2c(O)nc(SC)n(C(C)=O)c2=O)cc1,1%,-14%,-4,?,21%,2%[2.33 µM],?,5.6µM*,7%,6%,
COCCN(CC(=O)NC1CCCCC1)C(=O)/C=C/C(=O)c1ccc(OC)cc1O,0%,21µM*,0,16µM*,0%,/,9.5*,?,21µM*,?,TbPYK inh=7.1µM*;TbPYK orthogonal=13µM*
O=C(Nc1cc(S(=O)(=O)N2CCOCC2)ccc1N1CCCCC1)c1ccccc1Br,?,4.7µM*,-33*,89µM*,/,/,17*,?,17%,19%,
Cc1c(C(=O)Nc2nc(-c3ccccn3)cs2)oc2ccccc12,-2%,12µM*,2,89µM*,/,?,21*,-13%,?,?,
Cc1ccc(CN(C(=O)COc2ccc(C(C)C)cc2)C2CCS(=O)(=O)C2)o1 (stereo not given),/,/,/,-3%,/,?,/,/,/,/,
O=C(/C=C/c1ccnc2ccccc12)c1cccs1,-17%,?,0,?,-18%,/,11*,18µM*,?,?,
Cc1ccc(-n2c(=O)[nH]c3c(C(N)=O)nc(CC(C)C)nc32)cc1,1%,-9%,-3,-7%,-6%,55%[59 µM],/,/,/,/,
COc1cccc(NC(=O)c2sc3nc(C)c(C(=O)Nc4ccc(C)cc4C)c(-c4ccccc4Cl)c3c2N)c1,/,/,/,-9%,/,-1%[59 µM],/,/,/,/,
